# Values without a mark were called inactive. The rule behind the calls is not given here.
# Biological target: CD276, Q5ZPR3
# Sequence (Q5ZPR3 whole entry): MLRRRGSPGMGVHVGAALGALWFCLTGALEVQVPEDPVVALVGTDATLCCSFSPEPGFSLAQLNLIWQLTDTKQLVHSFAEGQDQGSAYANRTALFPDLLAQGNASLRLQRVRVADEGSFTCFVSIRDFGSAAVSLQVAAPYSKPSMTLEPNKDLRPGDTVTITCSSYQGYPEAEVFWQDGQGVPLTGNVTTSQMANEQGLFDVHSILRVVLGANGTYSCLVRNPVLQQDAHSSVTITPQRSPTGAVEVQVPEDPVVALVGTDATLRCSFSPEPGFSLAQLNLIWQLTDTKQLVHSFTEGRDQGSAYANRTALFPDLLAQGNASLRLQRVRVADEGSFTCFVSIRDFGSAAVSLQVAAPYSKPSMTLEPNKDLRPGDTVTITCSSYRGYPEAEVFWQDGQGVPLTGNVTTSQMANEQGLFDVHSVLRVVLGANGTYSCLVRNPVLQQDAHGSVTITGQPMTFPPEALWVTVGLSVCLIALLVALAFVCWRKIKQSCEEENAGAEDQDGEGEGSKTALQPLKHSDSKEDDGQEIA
row,Binder,binding in a display sort
1,design_486_d4f32670-1303-4d79-8413-1b14cb3eff50_1678_dldesign_0_cycle1_af2pred (protein) AAMEEKEQRIINAAKANLELAKIALEGAPHNPELALKVLEALARRAKELAEEAKKLGLEEAEKAAKEAAEEIKKYAKEAQALL,not found
2,design_486_d4f32670-1303-4d79-8413-1b14cb3eff50_1479_dldesign_0_cycle1_af2pred (protein) AEATQLLSEAIDLAKEIEENKKKATPEVAKIYDEALEEANKAMNLAAKASVADAATAAKLIAEAKKELEKAKELYEKAKKLEKE,not found
3,design_486_d4f32670-1303-4d79-8413-1b14cb3eff50_1517_dldesign_0_cycle1_af2pred (protein) AEAEKIIKEAKALAKEAKALAAQGAALDPAIAVIAAAAAAAAASAEKMVKENGEAKAEDAKKLLEVAKTLLEQAKAALEAALAAAA,not found
4,design_486_d4f32670-1303-4d79-8413-1b14cb3eff50_1885_dldesign_0_cycle1_af2pred (protein) MEEAGEIVERAEEVYKRAKEAAEENAKRNPEKKEEIKKLYEEAVALIQKSLALASQGALEGNQELLKEAKKKLEEAEKVAKEIEKL,not found
5,design_487_778f5c6d-c470-43b8-8f82-464af6177e08_310_dldesign_0_cycle1_af2pred (protein) AAVLSPEQAGGTFRALATSIRLAAEAGDLDSAEALAAAGLQLAENQPAVAPLVNKAKEEAAKLTPKEAALKLADAFEQAGDALLA,not found
6,design_486_d4f32670-1303-4d79-8413-1b14cb3eff50_1679_dldesign_0_cycle1_af2pred (protein) AAAAKAKVQAAAAKALAEAKKTAAEAKTLTPEEATALLQATAADAIRQAAEYGKLDPEVAGSALVEVVKLLAEARRAVAA,not found
7,design_486_d4f32670-1303-4d79-8413-1b14cb3eff50_2076_dldesign_0_cycle1_af2pred (protein) AALVGEAMVLLAEVAAAGPPEVRAKASAAIAALAAGDLETALKLAKEAAELLKKAGKEYEPAAKKAEEAAKLLKEAAAAAA,not found
8,design_486_d4f32670-1303-4d79-8413-1b14cb3eff50_1336_dldesign_0_cycle1_af2pred (protein) DAAAQAKAVAEKGVELIKKADPETGKKVGELVEKGAASANAASLLLEAAQLAAEAAKKKGWTPEMRQGVHLLLLASSLAHQAAVAAA,not found
9,design_486_d4f32670-1303-4d79-8413-1b14cb3eff50_1573_dldesign_0_cycle1_af2pred (protein) SLEEAKKKAKEVTEKGKEDLATLKEIAVQAAKQGQLAGAQAALNSAKVVAKATAEEVAKLVGPEAGEKALKEGEALVKEAKKEVEKAA,not found
10,design_486_d4f32670-1303-4d79-8413-1b14cb3eff50_1391_dldesign_0_cycle1_af2pred (protein) DARLKKAAELLKKHTEAVLKGPVHPEAKLATAEVAIESAQGIYKAGADDAEVKAAAKEALAAAKELKERAEKELAAAEAAAAAA,not found
11,design_486_d4f32670-1303-4d79-8413-1b14cb3eff50_1569_dldesign_0_cycle1_af2pred (protein) NAQAKAFLDQGKAKMEAGKALIKEGKYEEAAAEFTRAYSYFLAAAGLARAAGDKALAAEAEKAAKEAEALAKEAKA,not found
12,design_486_d4f32670-1303-4d79-8413-1b14cb3eff50_1562_dldesign_0_cycle1_af2pred (protein) MEEREKVAESMKKMLDAIGEIAAAETGEEGKKMAEEAKKEVEEAAKKGLSPEEIAAVANKKAAEILKVTMAAARAK,not found
13,design_486_d4f32670-1303-4d79-8413-1b14cb3eff50_1561_dldesign_0_cycle1_af2pred (protein) SEVEEKAKELAEKALALVKTGTGEAEAKKLLAAAPPEVVIQAIKVAAEKAKAEGPEMAAYANKLAAAANQALLEKN,not found
14,design_486_d4f32670-1303-4d79-8413-1b14cb3eff50_1967_dldesign_0_cycle1_af2pred (protein) DAEVEKLQAQIRTAGLILMASSSPEKAEEALKRTKEAVELAKKNPEEGLKLAEEIAEEAKKVGTPEQAAVIDSVFK,not found
15,design_486_d4f32670-1303-4d79-8413-1b14cb3eff50_1357_dldesign_0_cycle1_af2pred (protein) GMSEELAKELAEKVTKALAAASKAAAAALANPAVAAQANALLAQAVDYALKFQEAAKKDVEEAKKEAEKAIAAANELKALAAAA,not found
16,design_486_d4f32670-1303-4d79-8413-1b14cb3eff50_1615_dldesign_0_cycle1_af2pred (protein) DGYIQLAIAYANAAANRASPEVAPKLREVAELAKKGATDPEALKKAIELAKKLAKEVPEVADLLEKAVEYLKEALKAVE,not found
17,design_486_d4f32670-1303-4d79-8413-1b14cb3eff50_2148_dldesign_0_cycle1_af2pred (protein) GSAAYEFAKEAIERALKAAEELKKLDPEEGKKLIEKVEKLKKELEANKDNAQKAARIAIEALQIEQEAQQKIAALKAA,not found
18,design_486_d4f32670-1303-4d79-8413-1b14cb3eff50_2179_dldesign_0_cycle1_af2pred (protein) AQEANDLLAETLETLREGQAAAKELGDEEARLKLVELANKSMTLASQAVAAGGDQELLDKAKEYHAELKKLAKEVKEKA,not found
19,design_486_d4f32670-1303-4d79-8413-1b14cb3eff50_1495_dldesign_0_cycle1_af2pred (protein) AAALAAAEAKAKAYIEKVKALDPELGKKTAEAVKKGVKSTPETAAALGNEVTAAAPEEAKPYVAAAIAQAILANALS,not found

row,Binder,binding in a display sort
1,design_487_778f5c6d-c470-43b8-8f82-464af6177e08_560_dldesign_0_cycle1_af2pred (protein) GAAKLAQGALNMAKAQLAYLEKALAAGAADPANAAAYKAKAKEALEQLKTFATAATLVDPAAAPEGDAILKEAEAKYKALSAAIAAA,not found
2,design_487_778f5c6d-c470-43b8-8f82-464af6177e08_421_dldesign_0_cycle1_af2pred (protein) SDAKLAVEAARSAAIAAIELAKQGAWQGAELARQNMKKAAEKALKLGAADPSVKEEVEKEVNAIVKETDAALAAEKAAR,not found
3,design_486_d4f32670-1303-4d79-8413-1b14cb3eff50_1718_dldesign_0_cycle1_af2pred (protein) MSAGEIALANTRAVAKQLIAAGKELGTEEEARKKAEEAIAKVEELAKKGPAGAAEAMKITVEMMKELDKVSKAVEEAE,not found
4,design_487_778f5c6d-c470-43b8-8f82-464af6177e08_100_dldesign_0_cycle1_af2pred (protein) MDKEQVYETAAKMLEEGAELVKAGEETKPAGLAKAKAAALLVLGVDPEVGEKVLKLVEEAEKADQEKAAKLIEEAAKLVKE,not found
5,design_486_d4f32670-1303-4d79-8413-1b14cb3eff50_1537_dldesign_0_cycle1_af2pred (protein) AAAAAAARALALAEEAAAALPPDAGARVREMVRRAVALLEAGDAGAAIQTLLDAIRYGTAAARAIDPARAATVANALTRAIVAISAAA,not found
6,design_487_778f5c6d-c470-43b8-8f82-464af6177e08_420_dldesign_0_cycle1_af2pred (protein) AEEKIKEANRLFQEGARKMVQGLQLAAQGKKEEAEKELTEAIELFTKASKLAKEAGDERLAESAEKAAKEAKAQLAAVKAA,not found
7,design_486_d4f32670-1303-4d79-8413-1b14cb3eff50_1586_dldesign_0_cycle1_af2pred (protein) AEERAAAIARATLAGSLALMRTMSPEDAIRLMEVLADILLSNPLTREYGERVAELARRAREEGPAAAEEAIREGAEIGEELRAA,not found
8,design_487_778f5c6d-c470-43b8-8f82-464af6177e08_452_dldesign_0_cycle1_af2pred (protein) EEERIQRIAEQVEELIKTAEEALATGTAAGKQAAKQLALAAATVLSSVDPELGAKVKEVAKTGTAEEAIKAAKEALEEIKKK,not found
9,design_486_d4f32670-1303-4d79-8413-1b14cb3eff50_1519_dldesign_0_cycle1_af2pred (protein) DEVAKLVDETAAAARAAVAAAARTAAAGTPEQSAALSSLMVATLQAVGDAYRALTDPAEAKAAAEKARALAEELAARTAEIQA,binds (active)
10,design_487_778f5c6d-c470-43b8-8f82-464af6177e08_501_dldesign_0_cycle1_af2pred (protein) MDRAVEIAVASLKHAVKQAIAAAEKIDPELAKKVEEEGKKKIEEAAASDSATAVEIAIEALKKLSELSKKARA,not found
11,design_486_d4f32670-1303-4d79-8413-1b14cb3eff50_1613_dldesign_0_cycle1_af2pred (protein) AAAYKKAVAALDAVVAEAAAISEGAGLIATNIKTQGLTQGAAAKDPAEAAKIVEAALKLATDSVTKYVESSAALR,not found
12,design_486_d4f32670-1303-4d79-8413-1b14cb3eff50_2359_dldesign_0_cycle1_af2pred (protein) DAAKEFAENYEKAAEYVSQIYAKDPAAGEEMQKVLTAKTAEASKLAIAGDLAGAAKVMKEALEIAKKKLEEL,not found
13,design_487_778f5c6d-c470-43b8-8f82-464af6177e08_89_dldesign_0_cycle1_af2pred (protein) SEAEKEAEKAEKLVEELRANPKVPLEKAKELAKAIQELAKLDPEKGAEMASKAVAVILEKGKEIPGETINAILTGVSKAHAIINA,not found
14,design_486_d4f32670-1303-4d79-8413-1b14cb3eff50_2004_dldesign_0_cycle1_af2pred (protein) KKAEILAAGNALVVELLAEAEKAAKAAKAAGDPEAANQALVEAAKGAAKIHALMVKGAPVEELKKEAEAAKKKIKALAE,not found
15,design_486_d4f32670-1303-4d79-8413-1b14cb3eff50_1359_dldesign_0_cycle1_af2pred (protein) AAAAADRAFAITKATAEASMKLMETMTAESALKLGETVAAILRAMAKAYPAHAAELNALADKVEATAKAVAEAKK,not found
16,design_487_778f5c6d-c470-43b8-8f82-464af6177e08_256_dldesign_0_cycle1_af2pred (protein) GEALEKAKEYEKEANEAAAKGKATTPAEGALYFLKAAALYAKAAEEYKKAGDEKNAKEAEAKAKEATANMIALSKQAIAA,not found
17,design_487_778f5c6d-c470-43b8-8f82-464af6177e08_509_dldesign_0_cycle1_af2pred (protein) GEAFSKEALEKGKEAAKKAEESTDPEAKTLYIKAASNYYGAAALALSPESAPLAKERAAKGDEYRAKADAL,not found
18,design_486_d4f32670-1303-4d79-8413-1b14cb3eff50_1473_dldesign_0_cycle1_af2pred (protein) GSMAAAAAAEAARRAALLAEAQAKMNEASKAAIEATKTDPAKAKYYNEALALYQEAAALANDGSKYEEAKEKLKEGDKLMEKV,not found
19,design_487_778f5c6d-c470-43b8-8f82-464af6177e08_613_dldesign_0_cycle1_af2pred (protein) EEAEKERARAIIEKASAKLDALAAEAEERDPALGAQARALRDSLAATAQTYIETGSPTGRAGLNSLAAFLA,not found

# Source: article PMC13494018
